These results are taken from PubChem BioAssay.

Calls of active or inactive are those of the source. Unless noted, no rule for the calls is given here.

In assay [1] the test system is Wnt5a (protein binding on small-molecule microarray). The assay is described as follows: Wnt5a binders on small-molecule microarray, primary screen, biophysical, 635/667 nm fluorescence (AID 1142).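 Also: fluorescence read at 667 nm with signal to noise per printed feature.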 The note with it: 635 nm fluorescence, higher = more signal.
The nature of assay [2]: cell viability in Huh7 cells, primary screen, cytotoxicity control for HCV replication inhibitor project, CellTiter-Glo luminescence, basal, 48 h (AID 1143).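 Also: Huh7 hepatoma cells carrying a hepatitis C replication reporter with no stimulus; test concentration not given here.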 To be noted: Huh7 HCV replicon, higher = more signal, called active from +8 up or from −8 down.
Assay [3] can be described thus: P. aeruginosa biofilm formation inhibitors, primary screen, PAO1 strain, BacTiter-Glo luminescence, LB-PBS (AID 1144). The note with it: 12 h, higher = more signal.
Assay [4] can be described thus: CREB reporter modulators without forskolin, primary screen, cell-based, PC12, CRE-LacZ reporter, unstimulated (AID 1145). To be noted: no forskolin, luminescence, 4.5 h, higher = more signal, called active from +8 up or from −8 down.
Assay [5] can be described thus: CREB reporter modulators under forskolin, primary screen, cell-based, PC12, CRE-LacZ reporter, forskolin-stimulated (AID 1146).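 Also: PC12 cells with 6xCRE LacZ reporter stimulated by forskolin 10 µM; beta-galactosidase reporter signal reflecting CREB driven transcription.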 The note with it: luminescence, 4.5 h, higher = more signal, called active from +8 up or from −8 down.
Assay [6] addresses Streptavidin (Streptomyces avidinii) (UniProt P22629). The experiment in a line: streptavidin binders on small-molecule microarray, primary screen, artefact control for SMM compound annotation, biophysical, 635/667 nm fluorescence (AID 1147).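 Also: signal reflects streptavidin binding to arrayed compounds as a control protein.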 To be noted: streptavidin binding, higher = more signal.
A short description of assay [7]: small-molecule binders of probe aInhba, primary screen, biochemical, small-molecule microarray, 635/667 nm fluorescence (AID 1148).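 Also: score merges 667nm spot fluorescence with signal-to-noise for antibody binding to printed compounds.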 The note with it: higher = more signal.
Assay [8] addresses Torsin-1A (Homo sapiens) (UniProt O14656). The experiment in a line: torsin A binders from cell lysate, primary screen, small-molecule microarray, wild-type, 635/667 nm (AID 1149). To be noted: COS7 hTOR1A-WT lysate, 635 nm fluorescence, higher = more signal.
Assay [9] shares this target. The assay is described as follows: small-molecule binders of mutant TOR1A in lysate, primary screen, cell lysate, small-molecule microarray, COS7 lysate, 635/667 nm fluorescence (AID 1150).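 Also: score pools 667 nm emission and signal to noise measuring lysate protein binding.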 To be noted: COS7 hTOR1A mutant lysate, 635 nm fluorescence, higher = more signal.
Assay [10] concerns Sonic hedgehog protein (Shh). The assay is described as follows: small-molecule binders of Shh protein, primary screen, biochemical, small-molecule microarray, 635/667 nm fluorescence (AID 1151).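 Also: Shh protein binding to compounds spotted on small-molecule microarray slides; score combines spot fluorescence intensity with signal-to-noise across triplicate slides.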 To be noted: small-molecule microarray binding, 635 nm fluorescence; higher = more signal.

Sequence of Streptavidin (Streptomyces avidinii) (P22629 whole entry, looked up): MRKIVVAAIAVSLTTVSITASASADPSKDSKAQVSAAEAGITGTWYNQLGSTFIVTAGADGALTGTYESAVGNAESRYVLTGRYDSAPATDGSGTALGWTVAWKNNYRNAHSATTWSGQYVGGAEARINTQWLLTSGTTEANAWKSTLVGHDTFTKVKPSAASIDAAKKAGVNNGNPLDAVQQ
Sequence of Torsin-1A (Homo sapiens) (O14656 whole entry, looked up): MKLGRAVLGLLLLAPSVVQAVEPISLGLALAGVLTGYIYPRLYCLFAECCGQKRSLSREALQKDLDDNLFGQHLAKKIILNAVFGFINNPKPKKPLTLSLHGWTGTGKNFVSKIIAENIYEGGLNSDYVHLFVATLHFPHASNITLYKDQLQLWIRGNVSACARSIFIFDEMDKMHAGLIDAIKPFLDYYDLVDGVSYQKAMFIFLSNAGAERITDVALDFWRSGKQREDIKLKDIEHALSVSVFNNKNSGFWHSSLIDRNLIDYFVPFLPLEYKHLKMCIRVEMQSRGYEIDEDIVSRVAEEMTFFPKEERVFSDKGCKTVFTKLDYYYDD

As for `O=C1c2ccccc2[C@](Cc2ccccc2I)(C(=O)NCCN2CCOCC2)[C@H](c2ccc(CO)cc2)N1Cc1ccccc1Cl`, the composite z-score turned out to be 0.66 in assay [1]; 0.851 in assay [6]; 0.62 in assay [7]; 0.442 in the assay with Torsin-1A (Homo sapiens) [8]; 0.244 with Torsin-1A (Homo sapiens) [9]; 1.43 in assay [10]. In addition, the z-score in assay [2] was -2.57 (inactive); in [3], 0.825 (inactive); in [4] it was -0.0512 (inactive); in assay [5], -1.01 (inactive).

Consider `O=C1NC(=O)C2C1C=CC(C(O)c1cc(C(F)(F)F)cc(C(F)(F)F)c1)N2Nc1ccccn1` (stereo not given), for which the composite z-score was -0.102 in assay [1]; 0.0086 in assay [6]; -0.0059 in assay [7]; -0.138 with Torsin-1A (Homo sapiens) [8]; 0.237 in the assay with Torsin-1A (Homo sapiens) [9]; 0.87 in assay [10]. The z-score in assay [2] was 0.804 (inactive); in assay [3], -0.162 (inactive); in assay [4], 0.0501 (inactive); in assay [5] it was 0.403 (inactive).

Consider `C=CC[C@@]12N=C(c3ccc(OCCCO)cc3)O[C@@H]1c1ccccc1N(C)C2=O`, for which the composite z-score in assay [1] is 1.25; in assay [6], 0.248; in assay [7], 0.268; with Torsin-1A (Homo sapiens) [8] it was -0.0951; in the assay with Torsin-1A (Homo sapiens) [9], 0.713; in assay [10], 1.42. Moreover, the z-score in [2] was -4.44 (inactive); in assay [3], -0.0229 (inactive); in assay [4] it was 0.297 (inactive); in assay [5], -0.845 (inactive).

On to `CC(C)C(=C=CC[C@@H](O)c1ccc(OCCO)cc1)C[C@@H](O)COCc1ccccc1`, for which the composite z-score in assay [1] was 0.13; in assay [6] it was -0.0104; in assay [7] it was -0.0762; with Torsin-1A (Homo sapiens) [8] it was -0.372; with Torsin-1A (Homo sapiens) [9] it was -0.208; in [10], 2.09. The z-score in [2] is -2.24 (inactive); in assay [3], -0.933 (inactive); in assay [4], 6.97 (inactive); in assay [5], -1.23 (inactive).

Consider `C=CCNC(=O)[C@@H]1[C@H]2C(=O)O[C@H](c3ccccc3)[C@H](c3ccccc3)N2[C@H](c2ccc(O)cc2)[C@@]12C(=O)Nc1ccc(C#CCNC(N)=O)cc12`, for which the composite z-score in assay [1] is -0.525; in [6], -0.325; in [7] it was -0.339; with Torsin-1A (Homo sapiens) [8], -0.138; in the assay with Torsin-1A (Homo sapiens) [9], 0.121; in assay [10] it was 0.316. Besides, the z-score in assay [2] is -0.0804 (inactive); in assay [3], -0.233 (inactive); in assay [4], 1.21 (inactive); in assay [5], -0.434 (inactive).

As to `O=C1N(Cc2ccccc2)c2ccccc2[C@@H]2OC(c3ccc(OCCCO)cc3)=N[C@]12CCS(=O)(=O)c1ccccc1`, the composite z-score was 0.443 in assay [1]; 0.209 in assay [6]; -0.0719 in [7]; 0.216 in the assay with Torsin-1A (Homo sapiens) [8]; 0.726 with Torsin-1A (Homo sapiens) [9]; 0.695 in assay [10]. The z-score in [2] is -2.24 (inactive); in assay [3] it was -0.19 (inactive); in [4], 3.13 (inactive); in assay [5], -0.406 (inactive).

On to `COCCOC(=O)N1C(=O)[C@@]2(c3cc(C#Cc4ccc(OC)cc4)ccc31)[C@H](c1ccc(OCCO)cc1)N1[C@H](c3ccccc3)[C@H](c3ccccc3)OC(=O)[C@H]1[C@@H]2C(=O)N1CCN(c2ncccn2)CC1`, for which the composite z-score in assay [1] was determined as 0.377; in assay [6] it was 0.165; in [7], 0.0464; in the assay with Torsin-1A (Homo sapiens) [8] it was 0.846; with Torsin-1A (Homo sapiens) [9], 0.775; in assay [10], 1.69. In addition, the z-score in assay [2] is -0.438 (inactive); in assay [3], -0.112 (inactive); in assay [4], 0.0695 (inactive); in assay [5], 0.559 (inactive).

`CCOC(=O)C[C@H]1[C@H](OC(=O)c2ccc(C(=O)c3ccccc3)cc2)[C@@H](NC(=O)c2ccc3ccccc3c2)c2cc(OCCCO)ccc2N1C(=O)Cc1ccc(OC)cc1`: the composite z-score is -0.354 in assay [1]; 0.271 in assay [6]; -0.102 in assay [7]; 1.08 in the assay with Torsin-1A (Homo sapiens) [8]; 0.16 in the assay with Torsin-1A (Homo sapiens) [9]; -0.006 in [10]. The z-score was -0.132 (inactive) in [2], -0.329 (inactive) in assay [3], -0.635 (inactive) in [4] and -0.383 (inactive) in [5].

`COCCOC(=O)N1C(=O)[C@@]2(c3ccccc31)[C@H](c1ccc(O)cc1)N1[C@H](c3ccccc3)[C@H](c3ccccc3)OC(=O)[C@H]1[C@@H]2C(=O)Nc1nc2ccccc2s1`: the composite z-score in [1] amounted to 0.243; in assay [6] it was 0.795; in assay [7] it was 0.225; with Torsin-1A (Homo sapiens) [8], 0.514; with Torsin-1A (Homo sapiens) [9], 1.23; in assay [10] it was 1.13. The z-score was -1.67 (inactive) in assay [2], 0.272 (inactive) in [3], -0.467 (inactive) in assay [4] and 2.42 (inactive) in assay [5].

With `COc1ccc([C@H]2OC[C@@H]3C[C@@H](Cc4ccccc4)C(=O)N32)cc1`, the composite z-score was 0.157 in [1]; -0.679 in assay [6]; -0.0403 in [7]; 0.656 with Torsin-1A (Homo sapiens) [8]; 0.556 with Torsin-1A (Homo sapiens) [9]; 1.33 in assay [10]. Moreover, the z-score was -0.316 (inactive) in [2], 1.01 (inactive) in assay [3], 0.978 (inactive) in assay [4] and 0.627 (inactive) in assay [5].

With `CCC(CC)C(O)C1C=CC2C(=O)NC(=O)C2N1Nc1ccc(Cl)cc1Cl` (stereo not given), the composite z-score in [1] was 0.0146; in [6], 0.673; in assay [7], 0.225; in the assay with Torsin-1A (Homo sapiens) [8] it was -0.167; with Torsin-1A (Homo sapiens) [9], 0.418; in [10], 0.463. For the same molecule, the z-score is -0.776 (inactive) in [2], 0.34 (inactive) in [3], 0.243 (inactive) in [4] and -0.273 (inactive) in [5].
